Bioassay records (PubChem)
TGFb SMAD3 inh – qHTS for Inhibitors of TGF-b | HepG2 CAGA-GFP TGF-b/SMAD3 reporter, GFP fluorescence, 18 h; TGF-beta stimulated, 500 pg/mL final | Potency, µM (doses to about 46.1 µM), for inactives: top-dose activity, negative = inhibition, most hits filed as inhibitors | hit rate 1.2% among 410,000; further: potency means the concentration at half of the fitted maximal effect; on the % scale 0 is the no-effect control and ±100 the full control effect; nearly all actives have a fitted effect of over 65% in size
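Using HEPG2 CAGA-GFP reporter cells at 1000 cells/well, we pinned test compounds, stimulated with recombinant TGF-beta (500 pg/mL final) and measured total well GFP after 18 h.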
HepG2 tox – qHTS for Inhibitors of TGF-b: Cytotox Counterscreen | AID 588856, 2011 | HepG2 CAGA-GFP viability, ATP luminescence, 18 h | hit rate 0.76% among 410,000 | Potency, µM (titrated, usually from 46.1 µM), inactives show at the highest dose activity change, negative = cytotoxicity, most hits filed as cytotoxic; further: potency means the concentration at half of the fitted maximal effect
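CellTiter-Glo luminescence gave cytotoxicity after 18 hours at 37 degrees C. The cells were HepG2 CAGA-GFP in 1% FBS DMEM, stimulated with 500 pg/mL TGF-beta after compound addition. %Activity was normalised to no-cell wells (complete cell-killing) and DMSO (no toxicity), and curves were fitted and classified.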
DT40 TDP1 no CPT – qHTS for Inhibitors of human tyrosyl-DNA phosphodiesterase 1 (TDP1): qHTS in cells in absence of CPT; DT40 Tdp1-/- hTDP1 cells, no CPT, ATP luminescence, 48 h; Potency, µM (titrated, usually from 46.2 µM), for inactives: at the highest dose activity change, negative = growth inhibition, actives largely listed as inhibitors; hit rate 15% among 420,000; AID 686978, 2013; further: potency means the concentration at half of the fitted maximal effect; on the % scale 0 is the no-effect control and ±100 the full control effect; nearly all actives have a fitted effect of over 55% in size
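Chicken DT40 Tdp1-/- cells stably complemented with human TDP1 were seeded at 400 cells/well with DMSO in place of 20 nM camptothecin. After compound pinning, cells grew at least 48 hr at 37 °C; viability read by CellTiter-Glo luminescence.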
IL1B secr inh – qHTS for Inhibitors of Inflammasome Signaling: IL-1-beta AlphaLISA Primary Screen; activity change, % at 57.5 µM; hit rate 4.7% among 360,000; AID 743279, 2014; THP-1 LPS/ATP IL-1B secretion, AlphaLISA, 16 h; active compounds read low; in the data active means activity change below about -50%; inconclusive means mostly about -30% to -49%; further: on the % scale 0 is the no-effect control and ±100 the full control effect
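Secreted IL-1B measured by AlphaLISA bead assay after 16 h compound exposure of THP-1 cells; compounds (final up to 57.5 uM) added 1 h before LPS (250 ng/mL) and ATP (1.25 mM) stimulation; lower signal means less secretion.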
ASM inhibitor – Inhibitors of Secretory Acid Sphingomyelinase (S-ASM): qHTS | Potency, µM (highest dose often 57.5 µM), inactives show at the highest dose activity change, negative = inhibition, hits mostly inhibitors | Sphingomyelin phosphodiesterase (Homo sapiens), P17405 | placental ASM, HMU-PC fluorogenic substrate, 60 min | AID 504937, 2011 | hit rate 0.006% among 340,000; further: potency means the concentration at half of the fitted maximal effect
Target sequence (P17405 47-631 limits assumed): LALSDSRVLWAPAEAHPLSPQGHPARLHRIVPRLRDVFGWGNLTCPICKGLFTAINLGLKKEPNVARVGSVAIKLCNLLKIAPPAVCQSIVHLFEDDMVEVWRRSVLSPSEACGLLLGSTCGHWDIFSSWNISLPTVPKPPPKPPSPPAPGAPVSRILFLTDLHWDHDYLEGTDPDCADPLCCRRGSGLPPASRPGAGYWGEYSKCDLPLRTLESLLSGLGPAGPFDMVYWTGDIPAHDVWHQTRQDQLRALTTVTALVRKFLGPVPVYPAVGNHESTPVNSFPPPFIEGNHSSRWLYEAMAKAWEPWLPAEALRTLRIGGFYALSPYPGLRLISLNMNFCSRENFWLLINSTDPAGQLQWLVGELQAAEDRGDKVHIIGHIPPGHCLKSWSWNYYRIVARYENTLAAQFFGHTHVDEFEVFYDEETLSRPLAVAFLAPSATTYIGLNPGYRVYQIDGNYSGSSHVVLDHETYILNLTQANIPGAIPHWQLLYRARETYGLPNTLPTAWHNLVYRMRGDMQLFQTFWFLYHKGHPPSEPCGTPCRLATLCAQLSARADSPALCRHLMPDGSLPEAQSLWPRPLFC
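Steps: dispense placental human ASM, pin compound, wait 10 min at room temperature, add HMU-PC0 substrate at 9 uM final, incubate 60 min at 37 °C, add stop solution raising pH to 10, read fluorescence.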
TDP1 cell CPT – qHTS for Inhibitors of human tyrosyl-DNA phosphodiesterase 1 (TDP1): qHTS in cells in presence of CPT; chicken DT40 Tdp1-/-;hTDP1 cells + 20 nM CPT, ATP luminescence, 48 h; Potency, µM (top dose mostly 46.2 µM), for the others: at the top dose activity change, negative = growth inhibition, most hits filed as inhibitors; hit rate 12% among 420,000; AID 686979, 2013; further: potency means the concentration at half of the fitted maximal effect; on the % scale 0 is the no-effect control and ±100 the full control effect; nearly all actives have a fitted effect of over 55% in size
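Chicken DT40 Tdp1-/- cells stably complemented with human TDP1 were seeded at 400 cells/well in medium containing 20 nM camptothecin, exposed to pin-transferred compounds, and grown at 37 °C for at least 48 hr. Viability was read as ATP luminescence.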
An asterisk follows results filed as active; i = inactive; ? = inconclusive; . = not tested or not shown. Sampled rows, rich in hits. Any-hit rate of the full collection: about 19%. Unless noted, the call rests on the fitted dose curve; in most records, active means well fitted curve in the direction sought with a large enough effect; inconclusive means small, poorly fitted or top-dose-only effect, or another doubt; inactive means no such curve, though single readings can be large; an effect the other way counts as inactive or inconclusive.

SMILES	TGFb SMAD3 inh	HepG2 tox	DT40 TDP1 no CPT	IL1B secr inh	ASM inhibitor	TDP1 cell CPT
Cc1ccc(OCCSc2nc3ccccc3n2CC(=O)N2CCCCC2)cc1C	0%	-4%	?	.	.	?
Cc1cccc(N2CC(C)Cn3c2nc2c3c(=O)[nH]c(=O)n2C)c1 (configuration not stated)	0%	3%	-29%	31	1%	?
Cc1ccc(F)cc1CNC(=O)C1CCC(=O)N(C2CC2)C1 (configuration not stated)	0%	-45%	-4%	-6	2%	-10%
Cn1cccc1/C=N/NC(=O)Cc1ccccc1	4%	6%	-10%	-7	0%	-5%
CC(=O)c1c(N2CCN(c3ccc(F)cc3)CC2)nc(=S)n(Cc2ccccc2)c1C	-17%	-15%	?	?	-2%	?
COc1cc(C2CC(=O)c3c([nH]c(C(=O)OCC4CCCCC4)c3C)C2)cc(OC)c1OC (configuration not stated)	-10%	-23%	1.6µM*	.	.	1.3µM*
Cc1ccc(Cn2c(C)c(C(=O)NCC(C)C)sc2=O)cc1	2%	-2%	?	-24	.	?
COc1cccc(-c2cc3nc(C)c(C)c(N4CCN(C(=O)c5ccoc5)CC4)n3n2)c1	-17%	-33%	8.2µM*	1	.	13µM*
OCCCn1c(C2CCCN2c2nc(-c3ccc(F)cc3)cs2)nc2cc(Cl)c(Cl)cc21 (configuration not stated)	-13%	-10%	16µM*	-9	?	?
COc1ccc(NS(=O)(=O)c2ccc(C(=O)N(C)Cc3ccc(C)o3)cc2)cc1	-22%	-17%	15µM*	-11	-3%	13µM*
Cc1ccc(NC(=O)C(C)N2C(=O)c3ccccc3C2=O)c(C)c1 (configuration not stated)	19%	36%	19%	12	0%	8%
O=C(CCS(=O)(=O)Cc1ccccc1F)N1CCc2ccccc2C1	?	-3%	16µM*	21	5%	23µM*
Cc1cc(NC(=O)c2cccc3c2C(=O)N(C2CCCCC2)C3)ccc1Br	-13%	-5%	17%	9	-1%	2%
Cn1c(=O)n(Cc2ccc(F)cc2)c(=O)c2c1nc1n2CCCN1C1CCCCC1	-3%	4%	21µM*	-18	-5%	23µM*
COc1cccc(N2CCN(C(=O)C3Cc4ccccc4N3C(C)=O)CC2)c1 (configuration not stated)	-23%	-6%	-26%	.	.	?
COc1ccccc1C(C)NC(=O)CN(C)CC(=O)Nc1c(C)cccc1C (configuration not stated)	-3%	-10%	-5%	0	6%	-10%
COc1cc(C2CC(c3cccnc3)=NN2c2ccc(F)cc2)cc(OC)c1OC (configuration not stated)	4%	11%	?	26	i	?
CCCCCCC(NC(=O)Cc1ccc2ccccc2c1)C(=O)O (configuration not stated)	24%	3%	-20%	18	0%	1%
Cc1noc(C)c1C(=O)Nc1nc(C23CC4CC(CC(C4)C2)C3)cs1	-3%	-77%	18µM*	-58*	0%	?
Cc1ccccc1C(=O)Nc1nc2c(s1)CC(C(C)(C)C)CC2 (configuration not stated)	-20%	7%	12µM*	.	.	16µM*
CCc1ccccc1NC(=O)c1sc(-n2nc(C)c(Cc3ccc4c(c3)OCO4)c2C)nc1C	13%	5%	18µM*	.	.	?
COc1ccc(CNc2nc(-c3ccc(N(C)C)cc3)nc3ccccc23)c(OC)c1	.	.	4.1µM*	.	.	4.1µM*
CN(C)c1cc[n+](CC(=O)Nc2ccc([N+](=O)[O-])cc2Cl)cc1	3%	5%	?	9	-3%	?
CCc1ccc(CNC(=O)c2ccc3nc(C(C)C)oc3c2)cc1	?	-39%	?	.	.	?
CCOC(=O)c1nc(-c2ccccc2)sc1C(C)=O	1%	10%	-24%	-9	-4%	13%
SMILES	TGFb SMAD3 inh	HepG2 tox	DT40 TDP1 no CPT	IL1B secr inh	ASM inhibitor	TDP1 cell CPT
Cc1ccccc1N=C1SC(CC(=O)Nc2ccc3ccccc3c2)C(=O)N1Cc1ccccn1 (configuration not stated)	?	-26%	21µM*	?	.	18µM*
COc1ccc2ccccc2c1/C=N/O	-9%	0%	-11%	-11	1%	-24%
COc1ccc(CNC(=O)C(C)n2nc(C)c3sc4ccccc4c3c2=O)cc1OC (configuration not stated)	-4%	0%	6.5µM*	.	.	6.5µM*
COc1ccccc1N1CCN(CCCNC(=O)Cn2ncc3c([nH]c4ccccc43)c2=O)CC1	-2%	-23%	21µM*	-27	3%	?
c1ccc(Nc2c(-c3c[nH]c4ccccc34)nc3ccccn23)cc1	-16%	-40%	12µM*	.	.	15µM*
CCN(CC)CCCNC(=O)c1ccc(OCC(=O)Nc2ccccc2C(F)(F)F)c(OC)c1	-14%	-38%	?	-62*	-5%	?
c1ccc(N2CCN(c3nc(-c4ccccn4)nc4ccccc34)CC2)cc1	?	-11%	4.6µM*	-21	-6%	4.1µM*
O=C(Nc1cccc(C(F)(F)F)c1)C1Cc2c(-c3ccccc3Oc3ccccc3)ccnc2O1 (configuration not stated)	?	-7%	16µM*	-23	.	23µM*
CCCNC(=O)c1cc(C2CCCCN2C(=O)c2ccc(C#N)cc2)on1 (configuration not stated)	-1%	7%	-5%	-10	.	4%
Clc1ccccc1-c1cncnc1NCCN1CCOCC1	.	.	3.7µM*	.	.	3.3µM*
Cn1c(=O)n(Cc2ccccc2)c(=O)c2c1nc1n2CCCN1C1CCCCC1	-2%	-17%	-17%	25	0%	-12%
COc1ccccc1C(=O)Nc1cccc(SC)c1	-12%	-10%	-10%	12	0%	-4%
O=C(N/N=C/c1ccccc1O)c1cc[n+]([O-])cc1	-6%	-13%	29µM*	42	2%	15µM*
CC(=O)Nc1ccc(S(=O)(=O)NCCC(=O)NNC(=O)c2ccncc2)cc1	24%	14%	-10%	-5	6%	-1%
